Screening results (PubChem BioAssay)
TrxR1 substrate: substrates of rat thioredoxin reductase 1; O89049; purified TrxR1 substrate turnover, NADPH consumption readout; Potency, µM (titrated, usually from 114 µM), inactives show top-dose activity change, negative = substrate turnover; hit rate 0.01% among 390,000; AID 588456; further: on the % scale 0 is the no-effect control and ±100 the full control effect; nearly all actives have a fitted effect of over 50% in size
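Rat TrxR1, dispensed at 90 nM, was prereduced with 400 uM NADPH (final) for 5 min at ~22 deg C, then incubated with compound 15 min before 400 uM selenite. A first-read NADPH fluorescence drop versus no-compound background flagged substrates.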
ALOX12 inh: blocks human arachidonate 12S-lipoxygenase; purified 12hLO, xylenol orange hydroperoxide absorbance; Potency, µM (highest dose often 108 µM), without a hit: at the top dose activity change, negative = inhibition, most hits filed as inhibitors; hit rate 1.1% among 580,000; P18054; further: on the % scale 0 is the no-effect control and ±100 the full control effect
Target sequence (P18054 whole entry, looked up): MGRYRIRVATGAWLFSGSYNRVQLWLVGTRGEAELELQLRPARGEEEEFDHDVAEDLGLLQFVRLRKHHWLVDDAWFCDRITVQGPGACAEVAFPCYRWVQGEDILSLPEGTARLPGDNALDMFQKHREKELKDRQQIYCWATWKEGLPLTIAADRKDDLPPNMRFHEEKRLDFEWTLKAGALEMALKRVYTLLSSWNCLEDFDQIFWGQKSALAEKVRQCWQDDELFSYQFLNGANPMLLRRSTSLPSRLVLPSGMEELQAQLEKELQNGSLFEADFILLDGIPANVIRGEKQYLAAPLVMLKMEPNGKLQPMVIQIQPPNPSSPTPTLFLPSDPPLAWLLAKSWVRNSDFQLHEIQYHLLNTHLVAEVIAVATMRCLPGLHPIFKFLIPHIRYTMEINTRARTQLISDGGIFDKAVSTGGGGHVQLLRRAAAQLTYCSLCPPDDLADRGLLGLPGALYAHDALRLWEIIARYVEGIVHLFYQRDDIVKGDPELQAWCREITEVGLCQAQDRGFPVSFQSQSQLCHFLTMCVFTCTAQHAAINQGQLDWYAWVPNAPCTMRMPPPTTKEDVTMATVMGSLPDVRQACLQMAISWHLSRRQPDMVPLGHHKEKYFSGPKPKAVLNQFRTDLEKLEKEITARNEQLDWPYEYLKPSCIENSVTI
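Purified human 12hLO (150 nM final) in 25 mM Hepes, 0.01% Triton X-100, pH 7.0 was preincubated 15 min at room temperature with compound. Then 40 uM arachidonic acid was added, 30 min. Hydroperoxide was read by Fe-XO absorbance ratio 573/405 nm.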
mIDH1 inhibitor: blocks human mutant IDH1 R132H enzyme; IDH1-R132H enzyme, NADPH consumption, diaphorase/resazurin fluorescence; AID 602179; O75874; Potency, µM (titrated, usually from 76.6 µM), for inactives: at the top dose activity change, negative = inhibition, actives largely listed as inhibitors; hit rate 0.093% among 390,000; further: on the % scale 0 is the no-effect control and ±100 the full control effect; nearly all actives have a fitted effect of over 65% in size
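IDH1-R132H (0.5 ug/mL) preincubated 30 min with compound, then NADPH (0.016 mM) and alpha-KG (2 mM) added; 80 min at RT, pH 7.5. Remaining NADPH coupled via diaphorase/resazurin to fluorescence (540/590 nm); concentration-response curves normalized to no-enzyme control.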
Apoferritin bind: binds horse apoferritin like a general anesthetic; Potency, µM (highest dose often 77.5 µM), inactives show at the top dose activity change, negative = displacement, usual class: inhibitors; P02791; hit rate 0.074% among 350,000; apoferritin/1-aminoanthracene competitive binding, fluorescence; further: on the % scale 0 is the no-effect control and ±100 the full control effect; nearly all actives have a fitted effect of over 20% in size
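Steps: apoferritin (10 uM) was premixed with half-saturated 1-AMA in PBS, compounds were pin-transferred, plates stood 10 min at room temperature, fluorescence was read at 380/535 nm, and curves were fitted with a Hill equation.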
rTrxR1 inhibitor: inhibitors of rat thioredoxin reductase 1; O89049; recombinant rTrxR1, NADPH fluorescence consumption, selenite substrate; Potency, µM (series often up to 114 µM), inactives show at the top dose activity change, negative = inhibition, usual class: inhibitors; hit rate 1% among 390,000; AID 588453; further: on the % scale 0 is the no-effect control and ±100 the full control effect; nearly all actives have a fitted effect of over 65% in size
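Rat TrxR1 (90 nM in the dispensed reagent) was pre-reduced with 400 uM NADPH for 5 min at room temperature, then incubated with compound for 15 min. After 400 uM selenite was added, NADPH fluorescence (Ex 340/Em 450 nm) was followed for 8 min.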
GRP78 ERSR act: inducers of ER stress response in human glioma cells | U87-MG GRP78 promoter luciferase reporter, 16 h | Potency, µM, without a hit: top-dose activation, hits mostly activators | AID 602332 | hit rate 0.02% among 420,000; further: series mostly up to about 76 µM; % of control where 0% means no effect; nearly all actives have a fitted effect of over 35% in size
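ERSR induction read as luciferase luminescence (Bright-Glo, 10 min at room temperature) in stably transfected human U87-MG glioma cells exposed to compounds for 16 h, using GRP78 as sensor.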
The depositor's hits bear a star; ? = inconclusive; / = no result given; [ ] = another dose, or the depositor's remark. Compounds with a hit are over-represented: about 1.7% of the library has one in this group of screens. The call rests on the fitted dose curve; in most records, active means well fitted curve in the direction sought with a large enough effect; inconclusive means small, poorly fitted or top-dose-only effect, or another doubt; inactive means no such curve, though single readings can be large; an effect the other way counts as inactive or inconclusive. Potency means the concentration at half of the fitted maximal effect.

SMILES | TrxR1 substrate | ALOX12 inh | mIDH1 inhibitor | Apoferritin bind | rTrxR1 inhibitor | GRP78 ERSR act
CNc1cc(C2CC(NC(=O)c3ccc4c(c3)OCC(=O)N4)C2)ncn1 (centres undefined) | / | 20% | / | / | / | /
COCCn1cc2c3c(cccc31)CN(C(=O)c1cc(F)ccc1Cl)CC2 | / | 25µM* | / | / | / | /
Cc1ccccc1CC(=O)N1CCC2(CC1)NC(=O)N(c1ccccc1)N2 | / | 1.3µM* | / | / | / | /
O=C(O)Cc1sc(Nc2cccc3ccccc23)nc1-c1ccc(Cl)cc1 | 13%[57.1 µM] | 45µM* | -3% | 5% | -13%[57.1 µM] | -4%
Cc1ccc(C(=O)NC(C(=O)N2CCCC2)C2CCN(C(=O)c3cccc(F)c3)CC2)cc1 (centres undefined) | / | 12% | / | / | / | /
CCOc1ccc(CNC(=S)N/N=C/c2ccc(OC)c(OC)c2)cc1 | -7% | 14µM* | -1% | -7% | 2% | 0%
Cc1ccc(OCCCn2ccnc2)cc1C | 5% | -2% | 3% | 18µM* | 16% | 0%
O=C(O)Cc1sc(Nc2ccccc2)nc1-c1ccccc1 | -3% | 0% | -2% | 1% | 5% | 4%
CCOc1ccc(S(=O)(=O)NCC(c2ccco2)S(=O)(=O)c2ccc(C)cc2)cc1 (centres undefined) | 2%[57.1 µM] | -28% | 6% | 13% | 1%[57.1 µM] | -1%
COc1cccc(CCNC(=O)C2CCC(=O)N(Cc3cccc(OC)c3)C2)c1 (centres undefined) | 4% | -12% | -9% | -2% | 20% | 5%
Cc1ccc(/C=C/C(=O)Nc2ccncc2)o1 | -17% | 19% | 1% | -13% | 79µM* | 1%
Cc1cc(CNC(=O)c2cc(C(C)C)nn2C)c2[nH]c(C)c(C)c2c1 | / | -6% | / | / | / | /
COc1cc(C2C3=C(CCCC3=O)Nc3nc(SC)nn32)ccc1O (centres undefined) | / | -3% | / | / | / | /
CC1CCC/C(=N/NC(=S)Nc2ccccc2)C1 (centres undefined) | / | 28µM* | / | / | / | /
CCCOC(=O)c1cc(-c2ccc(/C=C3/C(=O)N(C)C(=O)C(C#N)=C3C)o2)ccc1Cl | 2% | / | 13% | / | 18µM* | -2%
COc1cccc(CNC(=O)[C@@H]2C[C@@H](O)CN2C2CCN(C(=O)C3CC3)CC2)c1 | / | 33% | / | / | / | /
CC1(C)C(=O)NC(=O)C(C#N)C1c1ccccc1 (centres undefined) | / | -20% | / | / | / | /
Cc1nc(S(=O)(=O)c2ccc(Cl)cc2)c(N(C)C)o1 | 6% | -15% | -3% | 118% | 4µM* | -3%
CCN(CC)c1ccc(/C=N/NC(=O)Nc2ccccc2)cc1 | 18% | -7% | 0% | 255% | 8% | ?
O=C(CCN1CCN(c2ccc([N+](=O)[O-])cc2)CC1)c1ccc(Cl)cc1 | -9% | 0% | 0% | -3% | 7.1µM* | -9%
CCNC(=O)NC(=O)C(C)OC(=O)c1cc(-c2ccco2)nc2ccccc12 (centres undefined) | / | 13µM* | / | / | / | /
O=C(c1ccc(Br)o1)N1CCC(c2nc3ccccc3[nH]2)CC1 | -3% | -18% | 10% | / | 45µM* | 0%
COc1ccc(C(=O)/C=C2\Sc3ccccc3N2C)cc1 | 5% | -14% | 31% | 130% | 23% | -1%
c1ccc(C2(c3ccccc3)CCCN(Cc3cscn3)C2)cc1 | / | 45µM* | / | / | / | /
Cc1cccc(N2C(=O)C(Cl)=C(Nc3c(C)n(C)n(-c4ccccc4)c3=O)C2=O)c1C | 6% | ? | -9% | -17% | 22µM* | -3%
SMILES | TrxR1 substrate | ALOX12 inh | mIDH1 inhibitor | Apoferritin bind | rTrxR1 inhibitor | GRP78 ERSR act
Cc1ccccc1CN1CCC(N(C)Cc2ccccc2)CC1 | / | 0.56µM* | / | / | / | /
COc1cc(OC)cc(-n2nnnc2SCC(=O)N2CCCC2)c1 | 5%[57.1 µM] | 25% | 7% | -8% | 10% | -1%
CCOc1ccc2c(c1)nc(SCC(=O)c1ccc(Br)s1)n2C | -6% | ? | 6% | ? | 25µM* | -2%
CCOCCn1c(=O)[nH]c2cc(C(=O)N(C)Cc3nccs3)ccc21 | / | 16% | / | / | / | /
O=C(/C=C/c1ccco1)Nc1ccc(C(=O)N2CCOCC2)cc1 | -10% | -25% | 2% | -10% | 40µM* | 1%
CN(Cc1ccc(Cl)cc1Cl)C(=O)CCNC(=O)Nc1ccccc1 | / | -9% | / | / | / | /
COC(=O)c1cc(NC(=O)C2CCC2)cc(C(=O)OC)c1 | / | -21% | / | / | / | /
Cn1c(=O)c2[nH]c(SCCN3CCOCC3)nc2n(C)c1=S | 10%[57.1 µM] | 32µM* | 11% | / | 15%[57.1 µM] | -1%
CCC1=C(C(=O)OC)C(c2ccccc2OC)N2C(CC(=O)N3CCCCC3C)=CSC2=N1 (centres undefined) | / | 77% | / | / | / | /
O=C(Cc1ccccc1F)NCCC1CCN(C(=O)Nc2cc(F)ccc2F)CC1 | / | 25% | / | / | / | /
COc1ccc(C(=O)NC(=S)Nc2ccc(S(=O)(=O)Nc3cc(OC)ncn3)cc2)cc1 | -9% | 10µM* | 0% | 6% | 45µM* | 0%
COc1ccc(Nc2cc(C)c3ccccc3n2)cc1 | -8% | ? | 13% | -21% | 3% | 6%
CCCCNc1ccc(S(N)(=O)=O)cc1[N+](=O)[O-] | / | / | / | -2% | / | /
CC1(C)C(=O)OC(C(=O)c2ccccc2)C(C)(C)C1=O (centres undefined) | -6% | 0% | -3% | 8.9µM* | -11% | -5%
COc1ccc2c(C(F)(F)F)cc(=S)[nH]c2c1 | / | 35µM* | / | / | / | /
COc1ccc(/C=C2\SC(=O)N(CCCC(=O)Nc3cc(Cl)ccc3C(=O)O)C2=O)cc1 | 0%[11.4 µM] | 35µM* | 3% | / | -8%[11.4 µM] | -14%
